Screening results as filed in PubChem.
Rows were chosen to be rich in hits. Some 21% of all compounds tested hit in one or more screens of this group.
Shiga inhibitor: A qHTS for Small Molecule Inhibitors of Shiga Toxin. inhibition, % at 38.7 µM. 290,000 compounds, 9.2% hits. AID 2315, 2010. Vero cells, Shiga toxin protein synthesis inhibition reporter; in the data active = inhibition mostly above about 28%, no sharp cut-off; inactive = mostly below about 43%; note: 0% is about no effect
CHX counter-1: Cycloheximide Counterscreen for Small Molecule Inhibitors of Shiga Toxin | cell reporter, cycloheximide protein synthesis inhibition counterscreen | max response, % | 300,000 compounds, 12% hits | AID 2314, 2010; in the data active = max response mostly above about 13%, no sharp cut-off; inactive = mostly below about 14%; note: read at 38.3 µM for the half of the compounds with a filed dose; 0% is about no effect
Pf growth 96h: Primary qHTS for delayed death inhibitors of the malarial parasite plastid, 96 hour incubation. 320,000 compounds, 6.9% hits. P. falciparum luciferase reporter growth, 96 h. AID 504834, 2011. Potency, µM (titrated, usually from 28.7 µM), inactives show at the top dose activity change, negative = inhibition, most hits filed as inhibitors; note: potency is the fitted concentration of half-maximal effect; % is set by controls: 0 for no effect and ±100 for the full control effect
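Plates of compound plus infected erythrocytes (2% hematocrit, 0.05% parasitemia final) incubate 96 hours, 37 C, 5% CO2. Detection reagent added; reduced luminescence from the parasites' luciferase reporter flags inhibition.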
Pf growth 48h: Primary qHTS for delayed death inhibitors of the malarial parasite plastid, 48 hour incubation. P. falciparum luciferase growth in erythrocytes, 48 h. Potency, µM (top dose mostly 28.7 µM), without a hit: at the top dose activity change, negative = inhibition, most hits filed as inhibitors. 310,000 compounds, 5.9% hits; note: potency is the fitted concentration of half-maximal effect; % is set by controls: 0 for no effect and ±100 for the full control effect
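Compounds are pin-transferred into medium, infected erythrocytes (2% hematocrit, 0.1% parasitemia final) are added, and plates sit one parasite generation at 37 C in 5% CO2. Detection reagent is then added and luminescence measured.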
CHX counter-2: Cycloheximide Counterscreen for Small Molecule Inhibitors of Shiga Toxin (Confirmatory). shares compounds with Shiga inhibitor. Cycloheximide counterscreen, protein synthesis reporter, Shiga toxin assay. Potency, µM (titrated, usually from 38.3 µM), for the others: top-dose activity (activation), most hits filed as activators. 510 compounds, 3% hits; calls by dose curve; note: potency is the fitted concentration of half-maximal effect; 0% is about no effect
CLK4 cf ADPGlo: Confirmaiton Assay for Inhibitors of CDC-like Kinase 4 (ADP-Glo Assay); recombinant Clk4, RS peptide, ADP-Glo luminescence; 65 compounds, 80% hits; shares compounds with Pf growth 48h; Potency, µM (titrated, usually from 80 µM), for the others: top-dose activity, negative = inhibition, most hits filed as inhibitors
Target sequence (Q9HAZ1 whole entry, looked up): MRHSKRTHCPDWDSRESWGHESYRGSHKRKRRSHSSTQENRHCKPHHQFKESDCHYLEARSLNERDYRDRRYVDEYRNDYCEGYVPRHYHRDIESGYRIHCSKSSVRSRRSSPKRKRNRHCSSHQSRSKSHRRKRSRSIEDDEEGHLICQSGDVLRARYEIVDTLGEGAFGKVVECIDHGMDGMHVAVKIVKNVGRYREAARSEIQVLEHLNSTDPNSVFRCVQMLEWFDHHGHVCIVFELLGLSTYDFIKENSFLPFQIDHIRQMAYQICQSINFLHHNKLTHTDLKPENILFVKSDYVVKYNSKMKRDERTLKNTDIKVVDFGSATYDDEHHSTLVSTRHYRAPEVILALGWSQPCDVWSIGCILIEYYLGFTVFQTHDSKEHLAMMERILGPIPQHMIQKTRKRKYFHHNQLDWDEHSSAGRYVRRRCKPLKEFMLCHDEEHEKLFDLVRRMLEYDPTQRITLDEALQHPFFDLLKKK
CLK4 ADP FP: Confirmation Assay for Inhibitors of CDC-like Kinase 4 (ADP-FP Assay); recombinant Clk4, ADP Transcreener FP, RS peptide; shares compounds with Pf growth 48h; 65 compounds, 70% hits; Potency, µM (titrated, usually from 80 µM), for inactives: top-dose activity, negative = inhibition, usual class: inhibitors
Active calls of the source: *. Unless noted, calls come from the whole dose curve; as a rule, active = well fitted curve in the direction sought with a large enough effect; inconclusive = small, poorly fitted or top-dose-only effect, or another doubt; inactive = no such curve, though single readings can be large; an effect the other way counts as inactive or inconclusive.

For COc1cc(OC)cc(-n2nc(C(=O)N3CC(C)CC(C)C3)c3ccccc3c2=O)c1 (stereo unspecified) the results were Shiga inhibitor 23*, CHX counter-1 -3, Pf growth 96h 25%, Pf growth 48h inconclusive and CHX counter-2 -2%.
OC(CNC1CCCc2ccccc21)COc1ccc2ccccc2c1 (stereo unspecified) was read as Shiga inhibitor -8, CHX counter-1 -4, Pf growth 96h inconclusive and Pf growth 48h inconclusive.
`Cc1ccc(N=C(NO)c2nonc2N)c(C)c1` gave Shiga inhibitor 11, CHX counter-1 8, Pf growth 96h 34% and Pf growth 48h 11%.
Cc1cc(C)cc(NC(=O)C(OC(=O)c2ccc([N+](=O)[O-])o2)c2ccccc2)c1 (stereo unspecified) was read as Shiga inhibitor 30*, CHX counter-1 -2, Pf growth 96h -27%, Pf growth 48h 5% and CHX counter-2 1%.
Screening CC(=O)[C@@H]1[C@@H]2C(=O)N(c3ccc(F)c(Cl)c3)C(=O)[C@@H]2C2c3ccccc3C=CN21 (stereo partly specified) returned Shiga inhibitor active, CHX counter-1 -3, Pf growth 96h inconclusive, Pf growth 48h inconclusive and CHX counter-2 -1%.
`C=CCOC(=O)C1=C(C)OC(N)=C(C(=O)OCC)C12C(=O)N(CC(N)=O)c1ccccc12` (stereo unspecified) gave Shiga inhibitor 33*, CHX counter-1 6, Pf growth 96h 13µM*, Pf growth 48h -1% and CHX counter-2 -2%.
O=C(Nc1ccon1)c1cnc2sccn2c1=O was read as Shiga inhibitor 14, CHX counter-1 19, Pf growth 96h 34% and Pf growth 48h 61%.
COc1ccc(/C(N)=N/OC(=O)c2ccc3c(c2)OCO3)cc1OC was read as Shiga inhibitor -5, CHX counter-1 12, Pf growth 96h inconclusive and Pf growth 48h inconclusive.
`C=CCn1c(-c2ccc(OC)c(OC)c2)cs/c1=N\c1ccccn1` gave Shiga inhibitor 29*, CHX counter-1 8, Pf growth 96h 2%, Pf growth 48h inconclusive and CHX counter-2 5%.
For Cc1cccc(CNc2ncnc3ccc(-c4cccc(C)c4)cc23)c1 the results were Pf growth 96h 3.7µM*, Pf growth 48h 13µM*, CLK4 cf ADPGlo 14µM* and CLK4 ADP FP inconclusive.
CS(=O)(=O)Nc1ccc(C(=O)NCc2ccc3c(c2)OCO3)cc1 was read as Shiga inhibitor -10, CHX counter-1 -6 and Pf growth 48h 17%.
For COc1ccc(C2=NN(C(=O)c3ccco3)C(c3cc4ccccc4nc3Cl)C2)cc1 (stereo unspecified) the results were Shiga inhibitor 28*, CHX counter-1 5, Pf growth 96h 11%, Pf growth 48h -11% and CHX counter-2 0%.
Screening COc1cc(/C=C2/C(=O)c3cccc([N+](=O)[O-])c3C2=O)c(Br)cc1O returned Shiga inhibitor 61*, CHX counter-1 4, Pf growth 96h -61%, Pf growth 48h 3% and CHX counter-2 inconclusive.
For CCNc1nnc(-c2ccccc2OC)s1 the results were Shiga inhibitor 73*, CHX counter-1 -1, Pf growth 96h inconclusive, Pf growth 48h 23% and CHX counter-2 4%.
For CCOc1ncccc1C(=O)Nc1c(C)n(C)n(-c2ccccc2)c1=O the results were Shiga inhibitor 32*, CHX counter-1 9, Pf growth 96h 25%, Pf growth 48h -4% and CHX counter-2 4%.
Screening COc1cc(C(=S)N2CCCCC2)ccc1OCC(=O)Nc1ccc(F)cc1 returned Shiga inhibitor 18, CHX counter-1 9, Pf growth 96h -14% and Pf growth 48h 0%.
Screening COc1ccc(-n2ncc3c(=O)n(Cc4c(F)cccc4Cl)cnc32)cc1 returned Shiga inhibitor 26, CHX counter-1 7, Pf growth 96h 134% and Pf growth 48h 28%.
For O=C(N/N=C/c1ccc([N+](=O)[O-])o1)C(O)c1ccccc1 (stereo unspecified) the results were Shiga inhibitor 12, CHX counter-1 2, Pf growth 96h inconclusive and Pf growth 48h inconclusive.
For Cc1cccc(C(=O)Nc2scc(CC(C)C)c2C(=O)O)c1 the results were Shiga inhibitor 40*, CHX counter-1 -4, Pf growth 96h -9%, Pf growth 48h 7% and CHX counter-2 1%.
Cn1cnnc1SCNC(=O)C(F)(F)F was read as Shiga inhibitor 32, CHX counter-1 -2, Pf growth 96h -8% and Pf growth 48h 22%.
Screening Cc1cccc(C(=O)NC(NCCc2ccccc2)C(Cl)(Cl)Cl)c1 (stereo unspecified) returned Shiga inhibitor 109*, CHX counter-1 -5, Pf growth 96h 3.7µM*, Pf growth 48h inconclusive and CHX counter-2 0%.
For COc1ccccc1/C=C/C(=O)OCc1nc2ccccc2c(=O)[nH]1 the results were Shiga inhibitor 45*, CHX counter-1 2, Pf growth 96h -17%, Pf growth 48h inconclusive and CHX counter-2 1%.
`CCSc1nc(N2CCOCC2)c2ccccc2n1` gave Shiga inhibitor -10, CHX counter-1 6, Pf growth 96h 7% and Pf growth 48h inconclusive.
Cc1ccc2nc(CSc3nnc(-c4ccncc4)n3C)cc(=O)n2c1 was read as Shiga inhibitor -4, CHX counter-1 -1, Pf growth 96h -28% and Pf growth 48h -4%.
COc1cccc(-c2ccc3ncnc(N(C)Cc4ccco4)c3c2)c1 was read as Pf growth 96h 15µM*, Pf growth 48h inconclusive, CLK4 cf ADPGlo 0.35µM* and CLK4 ADP FP 0.45µM*.
For CC(C)(C)NC(=O)c1ccc(COc2ccccc2Br)o1 the results were Shiga inhibitor 34*, CHX counter-1 8, Pf growth 96h inconclusive, Pf growth 48h inconclusive and CHX counter-2 1%.
`COc1cc(NS(=O)(=O)c2ccc(NC(=S)NC(=O)c3ccc(F)c(F)c3)cc2)nc(OC)n1` gave Shiga inhibitor 23, CHX counter-1 -3, Pf growth 96h 24% and Pf growth 48h 1%.
